TDP1 cell noCPT: qHTS for Inhibitors of human tyrosyl-DNA phosphodiesterase 1 (TDP1): qHTS in cells in absence of CPT; DT40 Tdp1-/- hTDP1 cells, no CPT, ATP luminescence, 48 h; Potency, µM (highest dose often 46.2 µM), for inactives: at the highest dose activity change, negative = growth inhibition, usual class: inhibitors; hit rate 15% among 420,000; AID 686978, 2013; note: potency is the fitted concentration of half-maximal effect; nearly all actives have a fitted effect of over 55% in size
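Chicken DT40 Tdp1-/- cells complemented with human TDP1, screened without camptothecin (DMSO vehicle only), 400 cells/well. Compounds pin-transferred, cells incubated at 37 °C for at least 48 hr. Growth read as ATP-dependent luminescence (CellTiter-Glo, 30 min at RT).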
HT1080 IDH1KD tx: toxicity to HT-1080 IDH1 knockdown cells (counter line). Potency, µM (top dose mostly 46.1 µM), for the others: top-dose activity, negative = toxicity, actives largely listed as cytotoxic. HT-1080 IDH1 knockdown viability, ATP luminescence, 48 h. hit rate 2% among 360,000;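 note: potency is the fitted concentration of half-maximal effect; 0% = DMSO wells and -100% = cell-free medium wells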
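CellTiter-Glo luminescence after 48 h compound exposure at 37 degrees C of IDH1-knockdown HT-1080 cells in 5% FBS RPMI. %Activity scaled between DMSO wells and cell-free media wells, with curves fitted and assigned curve classes.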
ELG1 DNA repair: blocks ELG1-dependent DNA repair in HEK293T cells. HEK293T ELG1-luciferase reporter, luminescence, 16 h; DNA damage induced by 5-fluorouridine. Potency, µM (doses to about 46.1 µM), for the others: at the highest dose activity change, negative = inhibition, actives largely listed as inhibitors. hit rate 2.3% among 330,000. AID 504467; note: potency is the fitted concentration of half-maximal effect; nearly all actives have a fitted effect of over 55% in size
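Overnight (16 hr) co-exposure of 2,000 cells/well to 5-fluorouridine and compound at 37 °C preceded detection. Luciferase was quantified via ONE-Glo luminescence; loss of signal denotes inhibition.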
IL-1B inflam inh: inflammasome signaling inhibition, IL-1 beta readout; THP-1 LPS/ATP IL-1B secretion, AlphaLISA, 16 h; stronger effect = lower value; activity change, % at 57.5 µM; hit rate 4.7% among 360,000; AID 743279; in the data active = activity change below about -50%; inconclusive = mostly about -30% to -49%
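Secreted IL-1B measured by AlphaLISA bead assay after 16 h compound exposure of THP-1 cells; compounds (final up to 57.5 uM) added 1 h before LPS (250 ng/mL) and ATP (1.25 mM) stimulation; lower signal means less secretion.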
HT1080-NT tox: kills 2HG-producing HT-1080-NT fibrosarcoma cells; HT-1080-NT fibrosarcoma viability, CellTiter-Glo ATP luminescence, 48 h; Potency, µM (highest dose often 46.1 µM), for inactives: at the highest dose activity, negative = less viability, usual class: cytotoxic; hit rate 1.6% among 360,000; AID 686970;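 note: NT is the 2HG producing partner of a matched IDH1 knockdown line; potency is the fitted concentration of half-maximal effect; 0% = DMSO-treated cells and -100% = media-only wells without cells; nearly all actives have a fitted effect of over 55% in size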
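HT-1080-NT; 750 cells/well; 5% FBS RPMI; 48 h compound, 37 degrees C; CellTiter-Glo luminescence; curve fitting and curve-class assignment.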
DT40 TDP1 CPT: growth inhibition of DT40 Tdp1-/-;hTDP1 cells with camptothecin (screen for TDP1 inhibitors). chicken DT40 Tdp1-/-;hTDP1 cells + 20 nM CPT, ATP luminescence, 48 h. Potency, µM (titrated, usually from 46.2 µM), without a hit: top-dose activity change, negative = growth inhibition, usual class: inhibitors. hit rate 12% among 420,000; note: potency is the fitted concentration of half-maximal effect; nearly all actives have a fitted effect of over 55% in size
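Chicken DT40 Tdp1-/- cells complemented with human TDP1, 400 cells/well, exposed to compounds plus 20 nM camptothecin for at least 48 h at 37 C; viability read as ATP content by CellTiter-Glo luminescence.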
* marks the source's active call; other numbers are inactive results; ? = inconclusive; · = not tested or not shown; [ ] = dose if it differs, or a comment. Hits are enriched below; roughly 19% of the tested compounds scored in any of these assays. Unless noted, calls come from the whole dose curve; as a rule, active = well fitted curve in the direction sought with a large enough effect; inconclusive = small, poorly fitted or top-dose-only effect, or another doubt; inactive = no such curve, though single readings can be large; an effect the other way counts as inactive or inconclusive. Unless noted, % is set by controls: 0 for no effect and ±100 for the full control effect.

SMILES	TDP1 cell noCPT	HT1080 IDH1KD tx	ELG1 DNA repair	IL-1B inflam inh	HT1080-NT tox	DT40 TDP1 CPT
CCc1c(-c2ccc(Cl)cc2)ncn1Cc1cccc(-c2ccccc2)c1	7.3µM*	?	·	-18	?	6.5µM*
CC1=C(C(=O)Nc2ccccc2C(F)(F)F)C(c2sccc2C)NC(=S)N1 (stereo unspecified)	16µM*	-25%	1%	-7	-19%	6.5µM*
COc1cccc(S(=O)(=O)NCc2ccc(C(=O)N3CCN(Cc4ccccc4)CC3)cc2)c1	-24%	-23%	?	-67*	-9%	?
CCOc1ccc(S(=O)(=O)N2CCOCC2)cc1NC(=O)CSCc1ccc(C)cc1	4.6µM*	?	-28%	25	8.2µM*	5.2µM*
COC(=O)[C@]12CCCCC=C1N(Cc1ccccc1)C(=O)[C@H](CC(=O)NCc1cccc3ccccc13)C2	18µM*	?	·	-10	?	?
O=C(C1COc2ccccc2O1)N(Cc1cccnc1)c1nc2c(Cl)cccc2s1 (stereo unspecified)	?	·	·	·	·	-2%
COc1ccc(NC(=O)c2ccco2)cc1NC(=O)c1cccc(C)c1OC	12µM*	·	·	·	·	21µM*
Cc1cc2ccccn2c1C(=O)c1nc(N2CCOCC2)ncc1Cl	-26%	34%	22%	-11	-4%	-15%
CC1CN(c2nc3c(c(=O)n(Cc4ccc(Cl)cc4)c(=O)n3C)n2C)CC(C)O1 (stereo unspecified)	26µM*	-17%	?	0	-5%	?
C=CC(C)(O)CC/C=C(\C)CCC=C(C)C (stereo unspecified)	-12%	·	·	·	·	5%
O=C(c1cc(-n2cnnc2)ccc1Cl)N1CCN(c2nc(-c3ccccc3)cs2)CC1	23µM*	?	0%	-90*	?	16µM*
O=C(CSc1nc2ccccc2nc1Cc1ccc(Cl)cc1)N1CCCCC1	16µM*	·	·	·	·	?
CC(=O)O[C@H]1[C@H](O)[C@H](Oc2c(O)c(C)c3c4c2[C@@H](C)CC[C@@H]4[C@@H](C)C[C@H]3C=C(C)C)O[C@@H](C)[C@H]1O	18µM*	?	?	-77*	?	?
COc1ccccc1-c1ccc2c(c1)C(C)(Cc1ccc(F)c(Cl)c1)C(=O)N2 (stereo unspecified)	?	?	·	-23	?	?
CC(C)COc1ccc(C(=O)N2CCC(c3nc4ccccc4s3)CC2)cc1	?	·	·	·	·	-7%
CCSc1nc2cc(C(=O)OC)ccc2c(=O)n1CC	-14%	25%	-17%	9	-3%	-23%
CN(CC(=O)Nc1cccc(F)c1)C(=O)Cn1cnc2c1c(=O)n(C)c(=O)n2C	-2%	2%	?	23	-4%	-4%
COc1ccc(O)c(C(=O)c2cc(C#N)c(=O)n(CC3CCCO3)c2)c1 (stereo unspecified)	?	0%	-1%	0	-6%	?
COc1ccc(NC(=O)CCCCC#Cc2ccccc2)cc1	15µM*	3%	·	17	0%	?
CCOC(=O)c1ccccc1NC(=O)Nc1cc2c(cc1N1CCCCC1)n(C)c(=O)n2C	0%	·	·	·	·	6%
CC(C)c1ccc(NS(=O)(=O)c2cc(Br)cc3c2N(C(=O)C2CC2)CC3)cc1	4.6µM*	·	·	·	·	8.2µM*
CCOc1ccc(Cc2n[nH]c(=S)n2Cc2ccccc2)cc1	16µM*	-20%	-13%	-9	-4%	?
Cc1c(C(=O)N(C)C2CC(C)(C)NC(C)(C)C2)oc2c(F)cccc12	?	0%	2%	-27	2%	?
CC(C)c1ccc(C2N=C(N)Nc3nc4ccccc4n32)cc1 (stereo unspecified)	-26%	·	·	·	·	?
COc1cc(Cl)ccc1OCc1cc(C(=O)NCC(C)c2ccccc2)no1 (stereo unspecified)	-10%	-1%	-1%	0	-3%	-30%
SMILES	TDP1 cell noCPT	HT1080 IDH1KD tx	ELG1 DNA repair	IL-1B inflam inh	HT1080-NT tox	DT40 TDP1 CPT
c1ccc(CN2CCN(c3ncccn3)CC2)cc1	3%	13%	-6%	-4	16%	6%
CCN(CC(=O)Nc1ccc(S(=O)(=O)N2CCCCC2)cc1)Cc1ccccc1	?	-18%	-16%	-1	3%	12µM*
CC(C)(C)c1ccccc1OCCCCCn1ccnc1	?	?	-20%	-98*	?	?
C=CCOc1ccccc1CNCCNC(=O)c1nonc1N	-22%	-4%	0%	-1	2%	-29%
CCOC(=O)c1c(NC(=O)COC(=O)c2ccccc2NC)sc(C(=O)N(C)C)c1C	?	?	18µM*	-79*	-28%	?
CCOc1ccc2nc(NCCCNC(=O)c3cc(OC)c(OC)c(OC)c3)c(C#N)cc2c1	16µM*	10%	6.5µM*	-6	3%	13µM*
CC1CCN(c2ccccc2NC(=O)c2ccc(Br)o2)CC1	?	?	-9%	0	-15%	16µM*
Cc1ccccc1C(=O)N1[C@@H](C(C)C)COc2cc(Br)ccc2S1(=O)=O	?	-25%	·	36	-19%	?
CCN(C[C@H]1N[C@@](Cc2ccccc2)(C(=O)OC)[C@H]2C(=O)N(Cc3ccccc3)C(=O)[C@@H]12)C(=O)Nc1ccc(C)cc1	16µM*	?	?	-7	?	?
O=C(CCn1nnnc1CN1CCOCC1)N1CCC(c2cccc(Cl)c2)C1 (stereo unspecified)	16%	2%	1%	1	17%	-25%
COc1ccccc1C(=O)NCCn1cc(SCC(=O)Nc2nnc(C)s2)c2ccccc21	-28%	1%	?	-6	-2%	?
CC1CCCN(CCCNC(=O)c2nn(C)c3c2CSc2ccccc2-3)C1 (stereo unspecified)	?	0%	?	0	-13%	?
CC(C)C1C(=O)N(Cc2cn(CC3CCCCC3)nn2)CCS(=O)(=O)N1Cc1ccc(-c2ccccc2)cc1 (stereo unspecified)	4.1µM*	?	·	-19	-26%	13µM*
N#C/C(=C\c1cc2ccccc2nc1N1CCOCC1)C(=O)Nc1ccc(N2CCOCC2)cc1	16µM*	-2%	12µM*	12	-3%	13µM*

Assay outcomes (PubChem BioAssay)
